Hits are enriched below; roughly 3% of the tested compounds scored in any of these assays.
SENP7 inh = SENP7 protease inhibition; Q9BQF6; recombinant SENP7, Z-RLRGG-aminoluciferin luminescence, 40 min; inhibition, % at 5 µM; hit rate 1.5% among 330,000; AID 434973;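 active means inhibition above about 50% at the single test dose, limit read from the data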;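 further: plate controls were DMSO with enzyme for no effect and no enzyme buffer wells for full effect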
Target sequence (Q9BQF6 706-1050 limits assumed): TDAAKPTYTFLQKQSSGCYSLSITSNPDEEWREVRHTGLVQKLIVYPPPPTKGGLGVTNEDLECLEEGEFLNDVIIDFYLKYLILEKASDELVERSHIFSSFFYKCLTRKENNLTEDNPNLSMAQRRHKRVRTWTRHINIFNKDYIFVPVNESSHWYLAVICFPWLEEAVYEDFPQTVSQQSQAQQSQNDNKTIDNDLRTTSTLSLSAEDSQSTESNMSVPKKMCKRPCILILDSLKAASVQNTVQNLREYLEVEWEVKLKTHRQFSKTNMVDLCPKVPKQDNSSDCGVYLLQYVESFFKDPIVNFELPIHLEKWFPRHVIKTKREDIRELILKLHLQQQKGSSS
SENP8 block-1 = inhibitors of human SENP8 protease; Q96LD8; inhibition, % at 20 µM; AID 602440; hit rate 0.64% among 360,000; recombinant SENP8, Nedd8 substrate fluorescence; in the data active means inhibition mostly above about 40%, no sharp cut-off; inactive means mostly below about 27%
PPC-1+TRAIL kill = kills PPC-1 cancer cells in the presence of TRAIL. PPC-1 cells + TRAIL, ATPLite viability luminescence. hit rate 0.41% among 220,000. cell killing (% activity), % at 4 µM or 5 µM;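 active means cell killing above 50% in the first pass at 4 µM, then a duplicate retest at 5 µM averaging 50% or more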;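 further: plate controls were cells with TRAIL plus DMSO for no effect and medium-only wells lacking cells for full effect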
SENP6 block = SENP6 protease inhibition | Q9GZR1 | Recombinant SENP6 catalytic domain, aminoluciferin luminescence | inhibition, % at 10 µM | hit rate 1.8% among 330,000;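 active means inhibition above about 50% at the single tested dose, limit read from the data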;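 further: plate controls were DMSO wells with enzyme for no effect and DMSO wells lacking enzyme for full effect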
SENP8 block-2 = inhibitors of human SENP8 protease. purified SENP8, Z-RLRGG-aminoluciferin cleavage, luminescence. inhibition, % at 10 µM. hit rate 1.2% among 330,000. AID 2540; in the data active means inhibition above about 50%
TRAIL sens C8 = caspase-8 TRAIL sensitization; inhibition (viability loss, TRAIL sensitization), % at 10 µM; NB7+C8 cells + TRAIL, ATPlite viability luminescence; AID 624354; hit rate 1% among 360,000;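 active means compounds causing at least 50% loss of cell viability in the single-dose screen, relative to plate controls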
SENP8 conf = SENP8 (human) inhibition, single concentration confirmation; purified SENP8, Nedd8-AMC/pro-Nedd8 cleavage fluorescence, 30 min; hit rate 15% among 1,400; shares compounds with SENP8 block-1; inhibition, % at 25 µM; in the data active means inhibition mostly above about 39%, no sharp cut-off; inactive means mostly below about 34%
The depositor's hits bear a star; x = no result shown.

SMILES	SENP7 inh	SENP8 block-1	PPC-1+TRAIL kill	SENP6 block	SENP8 block-2	TRAIL sens C8	SENP8 conf
Cc1ccc(NC(=O)Nc2cccc([N+](=O)[O-])c2)cc1F	-4	4	12	-12	-15	32	x
CSc1nc(Cl)cc(Nc2ccc(O)cc2)n1	-12	6	7	-20	-8	-4	x
Nc1c(C(=O)Nc2ccc(Cl)c(C(=O)O)c2)sc2nc3c(cc12)CCCC3	-5	-389	x	-10	-10	21	x
Cc1cc(=O)n(-c2ccc3ccccc3n2)[nH]1	4	47*	19	16	-3	15	17
Cc1cc2nc(-c3ccc(SCc4ccc(C#N)cc4)nc3)[nH]c2cc1C	3	-268	4	3	-3	-26	x
COc1ccc(N2CCN(C(=O)C(=O)c3cc(OC)c4ccccc4c3)CC2)cc1	x	6	x	x	x	-26	x
CC(=O)c1ccc(N2CCN(C(C)C(=O)NC3CCCc4ccccc43)CC2)cc1 (stereo not drawn)	-4	-60	-5	-5	-2	21	x
c1cc2c3c(cccc3c1)C(N1CCCCCC1)=N2	8	-77	34	4	3	14	x
COc1ccc(NC(=S)NC(NC(=O)c2cccc(C)c2)C(Cl)(Cl)Cl)c([N+](=O)[O-])c1 (stereo not drawn)	0	42*	16	-12	-4	3	8
C/C(=N\NC(=O)c1ccncc1)c1cccs1	4	8	22	-8	-4	15	x
COc1ccc(OC)c(S(=O)(=O)N2CCC(C(=O)N3CCc4ccccc4C3)CC2)c1	-12	44*	4	-20	-8	13	38
O=C(O)COc1ccccc1/C=C1\SC(=S)N(c2cccnc2)C1=O	6	x	22	8	0	x	x
CN(CC(=O)Nc1cccc(F)c1)CC(=O)Nc1ccc(Cl)cc1[N+](=O)[O-]	10	42*	-2	13	-2	1	16
Cc1cc2cc(CNC(=O)C(C)Oc3ccccc3)ccc2n1C (stereo not drawn)	-4	-38	16	-4	-6	-13	x
O=c1[nH]ncc(NCc2ccc(Cl)cc2)c1Cl	-4	13	9	8	3	-7	x
COC(=O)C(N)CCCCN (stereo not drawn)	5	43*	x	-8	5	2	5
CC1=NN(Cc2ccccc2)C(=O)C1	12	43*	7	9	4	2	26
CC(=O)Nc1cc2c(cc1Br)OCCO2	-7	47*	-3	-7	-7	-3	-6
Cc1cccc(NC(=O)Cc2ccc(F)cc2)c1	-5	42*	6	-13	-13	11	3
O=S1(=O)NC2c3ccccc3CC2O1 (stereo not drawn)	13	46*	x	15	-3	-4	57*
CCn1c(SCc2cccc(C(=O)O)c2)nnc1-c1ccccc1	1	48*	11	-2	0	-1	22
O=[N+]([O-])c1ccc(-[n+]2ccc3ccccc3c2)c([N+](=O)[O-])c1	0	46*	x	41	22	55*	35
Cc1ccc(NC(=O)c2cc(=O)[nH]c3ccccc23)cc1	2	17	x	-14	3	-11	x
CN(N=Cc1cccc2cccnc12)c1ccc([N+](=O)[O-])cc1[N+](=O)[O-]	x	41*	x	x	x	-2	10
CCCc1nc2ccccc2n1CCOc1ccccc1	8	42*	-14	-10	-4	16	7
O=C(Nc1ccc(C(=O)O)cc1)Nc1ccc([N+](=O)[O-])cc1	6	21	x	12	-6	-13	x
CCCCN1C2=C(C(=O)CC(C)(C)C2)C(c2ccccc2)C2=C1c1ccccc1C2=O (stereo not drawn)	18	54*	16	-4	0	4	13
CC(C)N=Cc1c(O)[nH]c2ccccc12	0	16	14	-8	-4	18	x

Screening data deposited in PubChem by Sanford-Burnham Center for Chemical Genomics.
